Screening data: PubChem, several laboratories
RecA splice inh: blocks M. tuberculosis RecA intein splicing; P9WHJ3; cell-free RecA intein splicing, fluorescence; inhibition, % (test concentration not listed); hit rate 0.75% among 290,000; in the data active means inhibition above about 30%; inconclusive means no clear call, values can overlap the other calls;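 further: 0% = vehicle wells and 100% = reference inhibitor control wells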
Mtb UGM inh: Mtb UDP-galactopyranose mutase inhibition | inhibition, % at 10 µM | hit rate 0.06% among 320,000 | AID 504406 | purified UGM, fluorescence polarization probe displacement; in the data active means inhibition above about 10%, passing the limit was not always enough; inconclusive means no clear call, values can overlap the other calls
FadD28 binding: inhibitors of Mycobacterium tuberculosis FadD28 bisubstrate binding. hit rate 0.22% among 360,000. inhibition, % at 12.5 µM. FadD28 bisubstrate probe binding, fluorescence polarization; in the data active means inhibition above about 8.5%, passing the limit was not always enough; inconclusive means no clear call, values can overlap the other calls
Mtb BioA inh: BioA (M. tuberculosis) enzyme inhibition | purified M. tuberculosis BioA enzyme, plate reader | inhibition, % at 9.99 µM | hit rate 0.096% among 360,000 | AID 602481; in the data active means inhibition above about 40%; inconclusive means no clear call, values can overlap the other calls
Rv3671c inh: inhibits the M. tuberculosis serine protease Rv3671c | AID 2606 | P9WHR9 | inhibition, % at 5.96 µM | hit rate 0.048% among 320,000; in the data active means inhibition above about 38%;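 further: extracellular domain of Rv3671c used as enzyme; 0% = enzyme with DMSO and 100% = no enzyme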
TcdB inh: blocks C. difficile toxin B glycohydrolase activity; AID 652162; TcdB glycohydrolase enzymatic assay, plate reader; P18177; hit rate 0.24% among 350,000; inhibition, % at 9.99 µM; in the data active means inhibition above about 10%
GFP chromo cs: counter-screen GFP chromophore formation inhibition; hit rate 83% among 2,100; EC50, µM; AID 434968; cell-free GFP chromophore formation, fluorescence; shares compounds with RecA splice inh; call rule not given here
Active calls of the source: *. Shown are actives, neighbours in structure and some others; about 0.97% of the full set was active somewhere.

Results for NNC(=O)C(=O)Nc1ccc(O)cc1 ?
RecA splice inh: -2; Mtb UGM inh: -1; FadD28 binding: -5; Rv3671c inh: -7; TcdB inh: 10

How did Cc1noc(C)c1S(=O)(=O)Nc1ccc2c(c1)C(=O)N([C@@H](C)CO)C[C@@H](C)[C@@H](CN(C)C(=O)CCC(F)(F)F)OCCCC[C@H](C)O2 do in these assays?
Mtb BioA inh: -2; TcdB inh: -1

How did COc1cccc(-n2nnnc2SCC(=O)Nc2ccccc2OC)c1 do in these assays?
RecA splice inh: -1; Mtb UGM inh: -1; FadD28 binding: 0; Mtb BioA inh: 5; Rv3671c inh: -2; TcdB inh: 1

How did CCN(Cc1ccccc1)S(=O)(=O)c1ccc(C(=O)N(CCCN(C)C)c2nc3cc(C)cc(C)c3s2)cc1 do in these assays?
RecA splice inh: 31*; Mtb UGM inh: -1; FadD28 binding: -4; Mtb BioA inh: -2; Rv3671c inh: 0; TcdB inh: 1; GFP chromo cs: >38

How did CCOC(=O)c1c(NC(C)=O)sc2c1CCC(C=NCCCN(CC)CC)=C2Sc1ccccc1 do in these assays?
RecA splice inh: 61*; Mtb UGM inh: 2; FadD28 binding: -2; Mtb BioA inh: -2; Rv3671c inh: -2; GFP chromo cs: 0.37*

How did Cc1cccc(S(=O)(=O)N2CCCCN3[C@@H](CO)[C@H](c4ccc(C#CC5CC5)cc4)[C@@H]3C2)c1 do in these assays?
Mtb BioA inh: 1; TcdB inh: 0

What do the screens show for `C[C@@H]1CN([C@@H](C)CO)S(=O)(=O)c2ccc(C3=CCCC3)cc2O[C@H]1CN(C)C`?
Mtb BioA inh: 0; TcdB inh: 0

How did COc1ccc(C=C(c2nc3ccccc3s2)c2nc3ccccc3s2)cc1O do in these assays?
RecA splice inh: 60*; Mtb UGM inh: -1; FadD28 binding: -1; Mtb BioA inh: 6; Rv3671c inh: -14; GFP chromo cs: >38

How did COc1ccc(CNC(=O)C[C@@H]2C[C@@H]3c4cc(NS(C)(=O)=O)ccc4O[C@@H]3[C@H](CO)O2)cc1 do in these assays?
Mtb BioA inh: -1; TcdB inh: 1

What do the screens show for `Cn1ccnc1Sc1cc(NCCCO)c([N+](=O)[O-])c2nonc12`?
RecA splice inh: 67*; Mtb UGM inh: -1; FadD28 binding: -3; Mtb BioA inh: 4; Rv3671c inh: 5; TcdB inh: 0; GFP chromo cs: 14*

What do the screens show for `O=C(OCn1ncc(Cl)c(Cl)c1=O)c1ccccc1Cl`?
RecA splice inh: 89*; Mtb UGM inh: -5; FadD28 binding: -3; Mtb BioA inh: -1; Rv3671c inh: -3; GFP chromo cs: 5.2*

How did CC(C)(C)c1cc(C(c2cccnc2)N2CCN(CCO)CC2)cc(C(C)(C)C)c1O (stereo unspecified) do in these assays?
RecA splice inh: 38*; Mtb UGM inh: -3; FadD28 binding: -3; Mtb BioA inh: 1; Rv3671c inh: 12; TcdB inh: 3; GFP chromo cs: 35*

Results for CCCCc1ccc(NC(=O)CSCc2cc(=O)[nH][nH]2)cc1 ?
RecA splice inh: 64*; Mtb UGM inh: 2; FadD28 binding: -2; Mtb BioA inh: -2; Rv3671c inh: -8; GFP chromo cs: 17*

Results for CCCC#Cc1cnc2c(c1)C(=O)N([C@H](C)CO)C[C@H](C)[C@@H](CN(C)Cc1ccncc1)O2 ?
Mtb BioA inh: 1; TcdB inh: 1

Results for C/C(CC(=O)Nc1cc(C)ccn1)=N\NC(=O)c1ccncc1 ?
RecA splice inh: 75*; Mtb UGM inh: 1; FadD28 binding: -2; Mtb BioA inh: 0; Rv3671c inh: -19; TcdB inh: -3; GFP chromo cs: 17*

How did COc1ccc(C(=O)OCC(=O)NC(=O)NC2CCCC2)cc1OC do in these assays?
Mtb UGM inh: 1; FadD28 binding: 1; Mtb BioA inh: 3; Rv3671c inh: -5; TcdB inh: 3

How did CCOC(=O)CC(c1ccc(N)cc1)n1c(C)ccc1C (stereo unspecified) do in these assays?
RecA splice inh: 10; Mtb UGM inh: -3; FadD28 binding: -1; Mtb BioA inh: 0; Rv3671c inh: 3; TcdB inh: 1

How did CCOC(=O)CS(=O)(=O)c1nc(-c2ccc(F)cc2)cc(C(F)(F)F)n1 do in these assays?
RecA splice inh: 74*; Mtb UGM inh: -1; FadD28 binding: -3; Mtb BioA inh: 5; Rv3671c inh: -11; GFP chromo cs: 6*
